Bioassay records as filed in PubChem BioAssay.
This is a sample that favours compounds with a hit; in the whole collection about 1.7% have one here.
CFTR F508del cor – CFTR F508del correction in bronchial cells. 350,000 tested, 0.36% active. CFBE cells, YFP halide quenching; stimulated with forskolin plus potentiator P3; % fluorescence drop versus neutral controls. activity (quench increase), % at 7.58 µM;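 active = mean added fluorescence quench of at least 8% versus neutral control, with both replicates also reaching 8%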;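 note: cells transiently co-express mutant CFTR-F508del with the halide-sensitive YFP; corrector assay measuring rescue of mutant channel to the surface after 24 h compound exposure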
Vif imaging – inhibitors of HIV Vif; inhibition, % at 7.49 µM; HEK293T cells, Vif self-association by quenched fluorescence, imaging, 24 h; 340,000 tested, 0.35% active; in the data active = inhibition above about 50%, passing the limit was not always enough
FGF22 binding – FGF22 (human) thermal shift binding | Q9HCT0 | recombinant FGF22 thermal shift, SYPRO orange fluorescence; percent of sucrose octasulfate shift, DMSO zero | activity (Tm shift, normalised), % at 9.99 µM | 340,000 tested, 1.5% active;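 active = mean Tm shift, scaled 0 neutral to 100 positive control, at about 1.3% or above, every replicate too, limit read from the data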
Target sequence (Q9HCT0 whole entry, looked up): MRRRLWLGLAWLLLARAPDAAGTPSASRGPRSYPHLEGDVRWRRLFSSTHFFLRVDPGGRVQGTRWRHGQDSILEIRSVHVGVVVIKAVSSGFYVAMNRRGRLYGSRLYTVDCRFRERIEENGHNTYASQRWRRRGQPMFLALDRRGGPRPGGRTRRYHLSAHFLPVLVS
The depositor's hits bear a star.

For COc1cc2c3c(c1OC)C1(C=CC(=NNC(N)=O)C=C1)CC3N(C(C)=O)CC2 (stereo not drawn) the results were CFTR F508del cor 1.0, Vif imaging -4.0 and FGF22 binding 43.4*.
Screening COc1ccc(-c2cc(C)no2)cc1S(=O)(=O)N(C)c1cccc(C)c1 returned CFTR F508del cor -1.9, Vif imaging -1.0 and FGF22 binding -0.1.
Screening CNC[C@@H]1OCCCC[C@H](C)Oc2ccc(NS(=O)(=O)c3c(C)noc3C)cc2C(=O)N([C@H](C)CO)C[C@@H]1C returned CFTR F508del cor -0.3 and FGF22 binding -0.2.
`Cn1nnnc1N=N/C(=N/Nc1ccccc1)c1ccccc1` gave CFTR F508del cor 12.6*, Vif imaging 1.5 and FGF22 binding -0.3.
Screening O=C(C[C@H]1CC[C@@H]2[C@H](COC[C@H](O)CN2C(=O)c2cnccn2)O1)NCc1ccccc1 returned CFTR F508del cor -2.4 and FGF22 binding 0.0.
`O=CN1CCC(=O)N(Cc2ccccc2)c2ccccc21` gave Vif imaging -7.6.
CN1CCN(c2ccc([N+](=O)[O-])cc2C(=O)c2ccc(Br)cc2)CC1 was read as Vif imaging -5.6.
Cc1cc(C(=O)N/N=C/c2ccc[nH]2)n[nH]1 was read as CFTR F508del cor 4.9, Vif imaging 3.5 and FGF22 binding 43.3*.
`Clc1nc(NCCN2CCOCC2)nc(NCc2ccccc2)n1` gave CFTR F508del cor -0.6, Vif imaging 15.3 and FGF22 binding 43.7*.
For O=C(c1ccco1)N(CCO)Cc1cc2cc3c(cc2[nH]c1=O)OCO3 the results were CFTR F508del cor 2.1, Vif imaging -3.2 and FGF22 binding 43.2*.
Screening Cc1cc(C)nc(NS(=O)(=O)c2ccc(NC(=O)c3ccc4c(c3)OCCO4)cc2)n1 returned CFTR F508del cor -1.1, Vif imaging 1.7 and FGF22 binding 43.3*.
`C[C@H]1CN([C@@H](C)CO)C(=O)c2cccc(NC(=O)Nc3ccccc3)c2O[C@H]1CN(C)C(=O)NC1CCCCC1` gave CFTR F508del cor 0.2 and FGF22 binding 0.0.
Nc1cc([N+](=O)[O-])ccc1O was read as Vif imaging 0.6 and FGF22 binding -0.2.
Screening CCCCN(C)S(=O)(=O)c1ccc(C(=O)N(CCN(C)C)c2nc3ccc(C)cc3s2)cc1 returned CFTR F508del cor 2.0, Vif imaging -2.6 and FGF22 binding 44.2*.
Screening O=C(OCC(=O)N1CCN(c2ccccc2)CC1)c1cccc(Cl)c1 returned Vif imaging 4.2.
COc1ccc(-c2cnc3c(c2)C(=O)N([C@H](C)CO)C[C@@H](C)[C@@H](CN(C)Cc2ccccc2)O3)cc1 was read as CFTR F508del cor 2.9 and FGF22 binding -0.1.
For Clc1ccc(N(CC2CO2)CC2CO2)cc1 (stereo not drawn) the results were CFTR F508del cor 8.1*, Vif imaging -0.5 and FGF22 binding -0.2.
C[C@@H]1CN([C@H](C)CO)C(=O)Cc2cc(NC(=O)Cc3ccccc3)ccc2O[C@@H]1CN(C)C(=O)Nc1ccc(F)cc1 was read as CFTR F508del cor -1.7 and FGF22 binding -0.1.
For Cn1c(=O)c(NCCO)c2c3c(cccc31)C(=O)c1ccccc1-2 the results were Vif imaging inactive.
For CN1CCN(C(=O)C[C@H]2C=C[C@H](NC(=O)Nc3ccccc3F)[C@@H](CO)O2)CC1 the results were CFTR F508del cor 3.9 and FGF22 binding 0.0.
`CCOc1cc(NC(=S)NCC2CCCO2)c(OCC)cc1NC(=O)C1CC1` (stereo not drawn) gave CFTR F508del cor 0.1, Vif imaging 1.2 and FGF22 binding 42.9*.
`CCCNC(=O)N(C)C[C@H]1Oc2ncc(-c3ccc(F)cc3)cc2C(=O)N([C@@H](C)CO)C[C@H]1C` gave CFTR F508del cor -0.8 and FGF22 binding 0.3.
C[C@H]1CN([C@@H](C)CO)C(=O)c2cccc(NS(=O)(=O)c3ccc(Cl)cc3)c2O[C@@H]1CN(C)C(=O)NC1CCCCC1 was read as CFTR F508del cor 0.2 and FGF22 binding -0.2.
Cc1ccc(S(=O)(=O)N[C@H]2CC[C@@H](CC(=O)O)O[C@@H]2CO)cc1 was read as CFTR F508del cor -0.1 and FGF22 binding 0.3.
`O=C(NC1CCCCC1)NC12CC3CC(CC(C3)C1)C2` gave Vif imaging -3.7 and FGF22 binding 0.1.
Screening CCOC(=O)Cc1cc(=O)[nH]n(-c2ccccc2)c1=O returned CFTR F508del cor 5.6, Vif imaging -11.2 and FGF22 binding 43.6*.
CN1CCN(C(=O)c2cc3c(c(-c4cccc(-c5cccc(F)c5)c4)n2)[C@@H](CCO)N(S(=O)C(C)(C)C)C3)CC1 (stereo partly drawn) was read as CFTR F508del cor -1.5 and FGF22 binding -0.1.
`COc1cccc(-c2cn(CC[C@@H]3CC[C@H](NC(C)=O)[C@H](CO)O3)nn2)c1` gave CFTR F508del cor 1.4 and FGF22 binding -0.4.
Screening OCCN(Cc1ccccc1)Cc1ncccc1O returned CFTR F508del cor -1.3, Vif imaging -6.6 and FGF22 binding 43.1*.
Screening COc1cc(NC(=O)c2ccccc2)ccc1NC(=O)c1cc2ccccc2o1 returned CFTR F508del cor 2.7, Vif imaging 1.3 and FGF22 binding 0.2.
Screening Cc1nn(CCOc2cccc(Cl)c2)c(C)c1[N+](=O)[O-] returned CFTR F508del cor -4.5, Vif imaging -15.7 and FGF22 binding 0.1.
Screening C[C@@H]1CN([C@H](C)CO)S(=O)(=O)c2ccc(C#CC3CC3)cc2O[C@@H]1CN(C)C(=O)c1ccncc1 returned CFTR F508del cor -0.4 and FGF22 binding -0.3.
COCC#Cc1cnc2c(c1)C(=O)N([C@@H](C)CO)C[C@H](C)[C@@H](CN(C)C(=O)c1ccc(F)cc1)O2 was read as CFTR F508del cor 1.1 and FGF22 binding -0.1.
Screening O=C(CSc1nnnn1C1CCCCC1)N1CCCC1 returned CFTR F508del cor 5.3, Vif imaging -0.3 and FGF22 binding 0.0.
For COCC(=O)N(C)C[C@@H]1Oc2ncc(C#CCC3CCCC3)cc2C(=O)N([C@@H](C)CO)C[C@H]1C the results were CFTR F508del cor -0.9 and FGF22 binding 0.1.
`O=C(O)C1=C[C@@H](O)[C@@H](O)[C@H](O)C1` gave CFTR F508del cor 9.7*, Vif imaging -7.3 and FGF22 binding 0.1.
Screening CC(=O)c1cccc(-c2ccnc3c2CC(C(=O)NCc2ccco2)O3)c1 (stereo not drawn) returned CFTR F508del cor 12.6*, Vif imaging 54.2* and FGF22 binding -0.1.
COC(=O)C1CCN(C(=O)c2ccc(Cl)c(S(=O)(=O)NCc3cccnc3)c2)CC1 was read as Vif imaging 7.6.
Screening O=C(CCl)Nc1cccc(Oc2ccccc2)c1 returned CFTR F508del cor -3.5, Vif imaging -2.6 and FGF22 binding 42.9*.
CNC(=O)C[C@@H]1CC[C@@H]2[C@@H](COc3ccc(NC(=O)c4ccccc4OC)cc3C(=O)N2C)O1 was read as CFTR F508del cor 2.1 and FGF22 binding 0.7.
Screening CN(CC(=O)NCCc1ccc(F)cc1)Cc1ccccc1 returned CFTR F508del cor -2.3, Vif imaging 6.0 and FGF22 binding -0.3.
Screening COc1ccccc1/C=C/C(=O)OCCCN(C)C returned CFTR F508del cor 0.4, Vif imaging 1.6 and FGF22 binding 43.6*.
O=C1COc2ccc(C(=O)COC(=O)CNC(=O)c3ccco3)cc2N1 was read as CFTR F508del cor -3.0, Vif imaging 0.4 and FGF22 binding 43.1*.
